Screens as filed in PubChem.
Hits are enriched below; roughly 2.8% of the tested compounds scored in any of these assays.
MsrA inh: bovine MsrA enzyme inhibitors, primary screen, biochemical, absorbance, HTS | purified bovine MsrA, absorbance read-out | inhibition, % at 15.5 µM | hit rate 0.75% among 360,000 | AID 651718, 2012;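 also: 0% = vehicle wells with enzyme and 100% = reference inhibitor wells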
MsrA act: bovine MsrA enzyme activators, primary screen, biochemical, absorbance, HTS; Methionine sulfoxide reductase A (Bos taurus); purified bovine MsrA, absorbance read-out; activation, % at 10.6 µM; hit rate 0.3% among 360,000; AID 602163, 2012; in the data active = activation above about 7.5%;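 also: 0% = vehicle and 100% = reference activator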
SMARCA2 act: SMARCA2 (BRM) function activators, primary screen, cell-based, luminescence, high throughput. MG213 cells, MMTV-luciferase reporter, dexamethasone, overnight. activation, % at 9.1 µM. hit rate 1% among 370,000. AID 652017, 2013; in the data active = activation above about 7.8%;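 also: 0% = vehicle wells and 100% = reference activator wells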
KLK7 zymogen act: proKLK7 zymogen activators, primary screen, biochemical, fluorescence intensity; activation, % at 7 µM; purified proKLK7, EDANS-DABCYL substrate fluorescence; 100% is mature enzyme control, 0% vehicle; hit rate 0.9% among 370,000;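 active = activation above the mean of all tested compounds plus 3 SD, computed per campaign excluding outliers beyond control limits, cut at about 13% in these data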
Target sequence (P49862 whole entry, looked up): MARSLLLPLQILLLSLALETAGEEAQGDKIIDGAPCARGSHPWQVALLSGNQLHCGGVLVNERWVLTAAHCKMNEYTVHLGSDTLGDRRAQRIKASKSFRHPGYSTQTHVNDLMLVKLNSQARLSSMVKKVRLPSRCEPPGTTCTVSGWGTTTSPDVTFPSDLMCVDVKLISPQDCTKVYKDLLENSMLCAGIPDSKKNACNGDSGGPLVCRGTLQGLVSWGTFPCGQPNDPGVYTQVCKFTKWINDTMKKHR
MsrA inh confirm: bovine MsrA inhibitors, retest, confirmation, biochemical, absorbance, HTS; shares compounds with MsrA inh; purified bovine MsrA, absorbance read-out; inhibition, % at 15.5 µM; hit rate 41% among 2,300; AID 651822, 2012;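 also: coupled to thioredoxin reductase with NADPH and selenocystamine and DMSO as substrate; 0% = vehicle only and 100% = full effect of reference inhibitor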
Numbers without * were called inactive. Rule as the data show it, unless noted: active = inhibition above about 4.5%; inactive = the rest.

O=C(N/C(=C/c1cccs1)c1nc2ccccc2[nH]1)c1ccccc1 was read as MsrA inh 5.1*, MsrA act -4, SMARCA2 act -4, KLK7 zymogen act 1 and MsrA inh confirm 6.0*.
For COc1ccc(/C=N/NC(=O)c2ccc(CN3c4cccc5cccc(c45)S3(=O)=O)cc2)cc1 the results were MsrA inh 5.0*, MsrA act 0, SMARCA2 act -6, KLK7 zymogen act -27 and MsrA inh confirm 5.2*.
`CC(=O)c1sc(NC(=O)C=C(C)C)nc1C` gave MsrA inh 5.3*, MsrA act -8, SMARCA2 act 0, KLK7 zymogen act 0 and MsrA inh confirm 3.
Screening COc1cccc2sc3cc(NCCCN4CCOCC4)ccc3c(=O)c12 returned MsrA inh 1, MsrA act -3, SMARCA2 act -2 and KLK7 zymogen act -1.
For COc1cccc(-c2cc3nc4c(c(NCC(C)(C)CN(C)C)n3n2)CCCC4)c1 the results were MsrA inh 2, MsrA act -1, SMARCA2 act -3 and KLK7 zymogen act -2.
`Cc1ccc(S(=O)(=O)/N=C2\C=C(Nc3cccc(C(=O)O)c3)C(=O)c3ccccc32)c(C)c1` gave MsrA inh 25*, MsrA act -3, SMARCA2 act 1, KLK7 zymogen act 1 and MsrA inh confirm 30*.
For O=C(Cc1ccccc1F)Nc1nc(-c2cccs2)cs1 the results were MsrA inh 0, MsrA act -2, SMARCA2 act 2 and KLK7 zymogen act 0.
For CC(C)(C)[C@H]1COC(=O)[C@H](NC(=O)OCC2c3ccccc3-c3ccccc32)C/C=C\C[C@@H](CC(=O)N(CCO)Cc2ccccc2)C(=O)N1 the results were MsrA inh -1, MsrA act -6, SMARCA2 act 1 and KLK7 zymogen act 1.
O=[N+]([O-])c1cc([N+](=O)[O-])c(Oc2ccc(F)cc2)cc1NN1CCCCC1 was read as MsrA inh 0, MsrA act -1, SMARCA2 act -1 and KLK7 zymogen act 0.
Cc1nnc(N/N=C/c2c(Cl)cccc2Cl)n1N was read as MsrA inh 0, MsrA act 6, SMARCA2 act 5 and KLK7 zymogen act 0.
Cc1ccccc1C(=O)Nc1cccc(NC(=O)c2ccccc2[N+](=O)[O-])c1 was read as MsrA inh 0, MsrA act -8, SMARCA2 act 1 and KLK7 zymogen act 0.
For CNS(=O)(=O)c1cccc(C(=O)OCC(=O)Nc2ccc(OC)cc2[N+](=O)[O-])c1 the results were MsrA inh 6.0*, MsrA act -4, SMARCA2 act -2, KLK7 zymogen act 0 and MsrA inh confirm 1.
COc1ccc(/C=C2\Oc3cc(OCC(=O)N4CCC[C@H]4C(=O)O)ccc3C2=O)c(OC)c1OC was read as MsrA inh 5.1*, MsrA act -7, SMARCA2 act 1, KLK7 zymogen act 1 and MsrA inh confirm 5.5*.
For Cc1cccc(-c2noc(CSc3ccccc3)n2)c1 the results were MsrA inh 0, MsrA act -5, SMARCA2 act 3 and KLK7 zymogen act 0.
Screening N#Cc1cn(-c2ccccc2)nc1-c1ccc2c(c1)OCCO2 returned MsrA inh 0, MsrA act 0, SMARCA2 act 0 and KLK7 zymogen act 0.
Screening CCOC(=O)c1cccc(-n2cccc2/C=C2\NC(=O)N(CC(=O)O)C2=O)c1 returned MsrA inh 5.0*, MsrA act -4, SMARCA2 act -1, KLK7 zymogen act 0 and MsrA inh confirm 5.
O=C(C[C@H]1C(=O)N(Cc2ccccc2)C[C@@H]1Cc1ccccc1)Nc1ccc(Br)cc1 was read as MsrA inh 1, MsrA act -5, SMARCA2 act -4 and KLK7 zymogen act 0.
For COc1ccccc1C1=CC(=O)C[C@H](c2ccc3c(c2)OCO3)C1 the results were MsrA inh 6.3*, MsrA act -1, SMARCA2 act 1, KLK7 zymogen act -1 and MsrA inh confirm 1.
COc1ccc(/C=C/C(=O)Nc2ccc(C(N)=O)cc2)cc1OC was read as MsrA inh 5.0*, MsrA act -5, SMARCA2 act -2, KLK7 zymogen act -8 and MsrA inh confirm 5.0*.
Screening CC1(C)CC(N=c2cc(-c3ccccc3)oc3ccc(Cl)cc23)CC(C)(C)N1 returned MsrA inh -1, MsrA act -14, SMARCA2 act 1 and KLK7 zymogen act 0.
For CC(=O)c1sc(NC(=O)c2ccc(Br)o2)nc1C the results were MsrA inh 5.6*, MsrA act -5, SMARCA2 act 0, KLK7 zymogen act 0 and MsrA inh confirm 3.
`CC(/C=N/NC(=O)c1sc(N)nc1C)=C\c1ccccc1` gave MsrA inh 6.7*, MsrA act -4, SMARCA2 act 3, KLK7 zymogen act 1 and MsrA inh confirm 4.
`CCOC(=O)c1ccc(Nc2c(OCC)c(=O)c2=O)cc1` gave MsrA inh 5.9*, MsrA act -7, SMARCA2 act 0, KLK7 zymogen act 1 and MsrA inh confirm 3.
`Nc1ncnc(Sc2ccccc2)c1[N+](=O)[O-]` gave MsrA inh 2, MsrA act -6, SMARCA2 act 0 and KLK7 zymogen act 1.
C/C(=N\Nc1ccc(C#N)cc1[N+](=O)[O-])c1ccc(O)cc1 was read as MsrA inh 16*, MsrA act -4, SMARCA2 act -4, KLK7 zymogen act 0 and MsrA inh confirm 17*.
CC(C)C[C@H]1COc2cc(N3CCCC3)ccc2S(=O)(=O)N1C was read as SMARCA2 act -4 and KLK7 zymogen act 0.
For Cc1ccc(C2=N/C(=C\N(C)C)C(=O)O2)cc1 the results were MsrA inh 5.2*, MsrA act -7, SMARCA2 act 6, KLK7 zymogen act 0 and MsrA inh confirm 5.5*.
Screening CC1(C)OC(=O)C2=C(C[C@@H](C3CC3)O[C@@H]2C2CC2)O1 returned MsrA inh 1, MsrA act -5, SMARCA2 act -1 and KLK7 zymogen act 0.
Cc1cccc(NC(=O)c2ccc(C(=O)c3ccccc3)cc2)n1 was read as MsrA inh 0, MsrA act -3, SMARCA2 act -1 and KLK7 zymogen act 0.
`CC(C)c1nnc(NC(=O)CCC(=O)N2CCC(Cc3ccccc3)CC2)s1` gave MsrA inh -1, MsrA act 0, SMARCA2 act 0 and KLK7 zymogen act 0.
Screening O=C1N=C(N2CCOCC2)S/C1=C/c1cccs1 returned MsrA inh 5.4*, MsrA act -16, SMARCA2 act 1, KLK7 zymogen act 0 and MsrA inh confirm 5.4*.
For O=C(N/N=C/c1ccc(OC(=O)c2ccco2)cc1)c1ccc[n+]([O-])c1 the results were MsrA inh 2, MsrA act -12, SMARCA2 act -1 and KLK7 zymogen act 0.
For O=C(N/N=C/c1ccco1)c1cc2ccccc2o1 the results were MsrA inh 6.0*, MsrA act -6, SMARCA2 act 1, KLK7 zymogen act 0 and MsrA inh confirm 7.6*.
